The values that follow come from publication PMC4552634, “A New Set of Chemical Starting Points with Plasmodium falciparum Transmission-Blocking Potential for Antimalarial Drug Discovery” (PLoS ONE, 2015).

SMILES strings stand for the structures. Out of some 13,000 compounds screened, about 3,200 (25%) showed an effect of 50% or more. The list shows a part of the results.

In this assay the test system is P. falciparum stage V gametocytes. Further details: BacTiter-Glo ATP luminescence viability of purified stage V gametocytes in 384-well plates, per cent inhibition versus DMSO. Particulars: 48 h, 5 µM; inhibitor.
Turning to `CCCc1ccc(Nc2nc(C)cc(N(CC)CCCN3CCCCC3)n2)cc1` [TCMDC-132453], the “% Inhibition” value was 39.01%.

`COc1ccc2ncc(F)c(CCN3CCC(NCc4cnc5c(c4)NC(=O)CS5)CC3)c2c1` [TCMDC-134490]: the “% Inhibition” value is listed as 87.27%.

For `CC(C)(C)c1ccc(NC(=O)c2cccc(CN3CCCN(Cc4cccc(Cl)c4)CC3)c2)cc1` [TCMDC-135982], the “% Inhibition” value is -61.3%.

In the case of `CCCC(=O)Nc1ccc(OCCCCN(Cc2ccccc2C(F)(F)F)c2ccc(C(F)(F)F)c(C#N)c2)cc1` [TCMDC-133359], the “% Inhibition” value was 32.41%.

As for `COc1cc(NC(=O)c2sc(-c3ccc(Cl)cc3)cc2NC(=O)c2cccc(N(C)C)c2)ccc1OCCN1CCCC1` [TCMDC-135403], the “% Inhibition” value stood at 72.06%.

Turning to `CN(C)CCCNCc1ccc(-c2ccc(CNCCc3ccccc3)cc2)cc1` [TCMDC-141456], the “% Inhibition” value is given as 100.3%.

`CCCNC[C@@H](O)[C@H](Cc1ccccc1)NC(=O)c1cc(NCC)cc(N2CCCCS2(=O)=O)c1` [TCMDC-135269]: the “% Inhibition” value is reported as 19.71%.

For the molecule `CN(C(=O)c1snnc1-c1ccccc1)C1CCN(CCCCCNC(=O)/C=C/c2ccc(Cl)c(Cl)c2)CC1` [TCMDC-139993], the “% Inhibition” value is recorded as -14.58%.

Regarding `COc1c(C(=O)NC2CCN(Cc3ccccc3)C2)cnc2ccccc12` (stereo not drawn) [TCMDC-138996], the “% Inhibition” value is listed as -11.57%.

Regarding `CC(=O)c1sc(Cc2nc3ccccc3s2)nc1C` [TCMDC-125337], the “% Inhibition” value is given as 10.02%.

Turning to `COc1cc(C(=O)N2CCN(C(C)C)CC2)ccc1CN(C)CCCN1CCN(c2cccc(Cl)c2Cl)CC1` [TCMDC-136519], the “% Inhibition” value is on record as 106.1%.

As for `CCC(ON1C(N)=NC(N)=NC1(C)C)c1ccc(Cl)cc1` (stereo not drawn) [TCMDC-131709], the “% Inhibition” value was found to be 18.34%.

Take `Nc1ccc(-c2ccc3ccnc(N)c3c2)cc1` [TCMDC-136763]: the “% Inhibition” value was -16.03%.

In the case of `O=C(CN(c1cccc(C(F)(F)F)c1)S(=O)(=O)c1ccc(Cl)cc1)NCCC(c1ccccc1)c1ccccc1` [TCMDC-136712], the “% Inhibition” value was 5.637%.

`Cc1cccc2nc(-c3ccc(-c4ccc(NC(=O)C(C)CN(C)C)cc4)s3)[nH]c12` (stereo not drawn) [TCMDC-137115]: the “% Inhibition” value was 20.93%.

As for `Cc1cccc2nc(-c3ccc(-c4ccc(CN5CCCCC5CO)cc4)cc3)[nH]c12.O=C(O)C(F)(F)F` (stereo not drawn) [TCMDC-133824], the “% Inhibition” value is recorded as 10.09%.

On to `CCCCCCCN1CCC(CC(=O)Nc2ccnc3ccc(OC)cc23)CC1` [TCMDC-139181], for which the “% Inhibition” value came to 71.31%.

In the case of `CCCCCCCN1CC[C@@H](CCCc2ccnc3ccc(OCC4CCCNC4)cc23)[C@@H](CC)C1` (stereo partly drawn) [TCMDC-139816], the “% Inhibition” value came to 113%.

Consider `COc1ccc(CNCc2ccc(-c3ccc(-c4nc5cc(F)ccc5[nH]4)cc3)cc2)cc1.O=C(O)C(F)(F)F` [TCMDC-132725], for which the “% Inhibition” value was -52.38%.

Take `O=C(NCCCCCN1CCCN(C(=O)Nc2ccc(F)c(C(F)(F)F)c2)CC1)C1CC1c1ccc(Cl)c(Cl)c1` (stereo not drawn) [TCMDC-136254]: the “% Inhibition” value was 10.75%.

Regarding `Cc1cc(N[C@@H](CC(C)C)C(=O)NC2CCCC2)nc(NCC2CCCCC2)n1` [TCMDC-134936], the “% Inhibition” value is -32.07%.

As for `O=C(N[C@@H](Cc1ccccc1)[C@H](O)CNC1CCCc2ccccc21)c1cc(C2CCCC2)cc(N2CCCC2=O)c1` (stereo partly drawn) [TCMDC-134656], the “% Inhibition” value came to -0.2102%.

In the case of `O=C(Nc1ccc(Cl)cc1)N1CCN(C2CCCCC2)CC1` [TCMDC-125819], the “% Inhibition” value is reported as 10%.

Turning to `CCc1nc2nc(C)cc(Nc3cc(C)cc(C)c3)n2n1` [TCMDC-124402], the “% Inhibition” value was found to be 51.49%.

For the molecule `COC1CCC(C(=O)Nc2ccc(-c3cccc(-c4nc5c(C)cccc5[nH]4)c3)cc2)CC1` (stereo not drawn) [TCMDC-136859], the “% Inhibition” value came to -20.23%.

Turning to `Cc1[nH]nc2ccc(-c3cc(OC[C@@H](N)Cc4ccccc4)cnc3-c3ccc(OCc4cccc(F)c4)cc3)cc12` [TCMDC-136225], the “% Inhibition” value is 97.54%.

Regarding `Cl.OCCNc1nc(Nc2ccccc2)nc2ccccc12` [TCMDC-123749], the “% Inhibition” value is listed as 91.01%.

Take `O=S(=O)(Nc1ccc(CCN2CCCCC2CCN2CCCC2)cc1)c1cccc2cccnc12` (stereo not drawn) [TCMDC-134096]: the “% Inhibition” value stood at 43.66%.

On to `O=C(Cc1cccc2ccccc12)N1CCc2cc3nccc(N4CCN5CCC[C@H]5C4)c3cc21` [TCMDC-140040], for which the “% Inhibition” value is reported as -3.161%.

`CCOc1ccc2nc(C)cc(NN=Cc3ccncc3)c2c1` [TCMDC-142046]: the “% Inhibition” value turned out to be -27.59%.

`Cc1cccnc1Nc1nc(-c2ccccn2)cs1` [TCMDC-125846]: the “% Inhibition” value was 115%.

On to `O=C(NCCCCN1CCC(c2ccc3c(c2OCc2ccncc2)CCCC3)CC1)c1ccc(NC(=O)c2ccc(Cl)cc2)cc1` [TCMDC-138725], for which the “% Inhibition” value was found to be 119.9%.

As to `COc1ccc(NC(=O)/C=C/c2cc(F)cc(C(F)(F)F)c2)cc1OCCN(C(C)C)C(C)C` [TCMDC-140669], the “% Inhibition” value stood at -66.83%.

Regarding `O=C(N[C@@H](Cc1ccccc1)CN1CCC(Oc2ccc(F)cc2)CC1)c1ccc(OCCCN2CCCCC2)cc1` [TCMDC-135416], the “% Inhibition” value is listed as 28.27%.

Turning to `CCCC(CNCc1ccccc1)CNc1cc(=O)c2ccccc2[nH]1` (stereo not drawn) [TCMDC-139434], the “% Inhibition” value was found to be 43.59%.

Turning to `Cc1cc(NC(=O)Nc2ccc(C(C)C)cc2)c2ccccc2n1` [TCMDC-139826], the “% Inhibition” value is 6.688%.

In the case of `C/C=C1/CN2CC[C@H]1C[C@H]2[C@H](O)c1ccnc2ccc(O)cc12` [TCMDC-138167], the “% Inhibition” value was found to be 19.07%.

On to `O=C(NCc1cccs1)[C@H](Cc1ccccc1)Nc1ccnc(NCCc2ccc(F)cc2)n1` [TCMDC-134825], for which the “% Inhibition” value is 42.49%.

As for `Cc1[nH]c(C)c(-c2ccc(-c3ccccc3Cl)nc2)c(=O)c1Br` [TCMDC-136157], the “% Inhibition” value came to 75.71%.

In the case of `NC(N)=Nc1cccc(NC(=O)Nc2cccc(N=C(N)N)c2)c1` [TCMDC-137209], the “% Inhibition” value is recorded as -4.06%.

`Cn1cc(CN2CCC(CCOC(c3ccccc3)c3ccccc3)CC2)cn1` [TCMDC-136046]: the “% Inhibition” value is given as 75.05%.

As for `O=C(Nc1cccc(N2CCC(NCCCn3ccnc3)CC2)c1)c1cccc(C(F)(F)F)c1` [TCMDC-124663], the “% Inhibition” value was 36.86%.

In the case of `O=C(Nc1cccc(C(F)(F)F)c1)Nc1nc2ccc([N+](=O)[O-])cc2s1` [TCMDC-123631], the “% Inhibition” value was 27.05%.

Turning to `O=C(CNC1CCCCC1)Nc1cccc(C(=O)Nc2cccc(C(F)(F)F)c2)c1` [TCMDC-123711], the “% Inhibition” value is 29.34%.

For `COc1cccc(-c2csc(C(=O)NCC3CCN(Cc4ccc(C(C)C)cc4)C3)c2)c1` (stereo not drawn) [TCMDC-134439], the “% Inhibition” value was determined as 107.3%.

For the molecule `CCCCCCN1CCC(NCc2cccc(C#N)c2)CC1` [TCMDC-141670], the “% Inhibition” value was -17.05%.

Regarding `COC(=O)C(NC(=O)NC1CCN(c2ccnc(Nc3ccc(F)cc3)n2)C1)c1ccccc1` (stereo not drawn) [TCMDC-133595], the “% Inhibition” value is reported as 4.499%.

Regarding `O=C(NC1CCN(c2ccnc3cc(Cl)ccc23)C1)c1ccc(C(F)(F)F)cc1` (stereo not drawn) [TCMDC-133661], the “% Inhibition” value is listed as 38.8%.

Regarding `Cc1ccc(Sc2ccc(NC(=O)CN3CCN(C(=O)c4ccco4)CC3)cc2)cc1C` [TCMDC-124861], the “% Inhibition” value is listed as 2.666%.

Turning to `O=C(Nc1ccc(C(=O)Oc2cccc3ccccc23)cc1)N[C@@H](Cc1ccc(O)cc1)C(=O)NC1CCN(Cc2ccc(O)cc2)C1` (stereo partly drawn) [TCMDC-135360], the “% Inhibition” value was -40.07%.

Consider `COc1ccc2ncc(F)c(CCN3CC[C@@H](CNCc4cc5c(cn4)OCS5)C3)c2n1` [TCMDC-135643], for which the “% Inhibition” value was 33.53%.

On to `Cc1cc(C)cc(OCC(O)CN(Cc2cc(Cl)cc(Cl)c2)C(=O)Nc2ccc([N+](=O)[O-])cc2)c1` (stereo not drawn) [TCMDC-141478], for which the “% Inhibition” value was -6.134%.

`COc1cc(CNC[C@@H](O)[C@H](Cc2ccccc2)NC(=O)c2cc(C3CCCC3)cc(N3CCCC3=O)c2)cc(OC)c1` [TCMDC-134558]: the “% Inhibition” value was -9.273%.

With `O=C(c1ccco1)N1CCN(c2ccc([N+](=O)[O-])c(NC3CC3)c2)CC1` [TCMDC-125397], the “% Inhibition” value turned out to be 97.95%.

For `COc1ccc(-c2cnc3[nH]cc(-c4ccc(C(=O)O)c(C)c4)c3c2)cn1` [TCMDC-136360], the “% Inhibition” value is 34.92%.

As to `CC(C)(C)c1ccc(CNC(=O)c2ccc(-c3nc4ccc(C(C)(C)C)cc4[nH]3)cc2)cc1` [TCMDC-140455], the “% Inhibition” value is recorded as 76.42%.

`Oc1ccc(CCNc2nc(NCCCOc3ccccc3-c3ccncc3)nc(N3CCNCC3)n2)cc1` [TCMDC-134138]: the “% Inhibition” value was 16.05%.

In the case of `O=C(Cc1cnc[nH]1)Nc1cccc(-c2cccc(-c3nc4ccc(C(F)(F)F)cc4[nH]3)c2)c1` [TCMDC-136948], the “% Inhibition” value is -28.45%.

Consider `COC(=O)c1cccc(CNCc2ccc(-c3cccc(-c4nc5cccc(C)c5[nH]4)c3)cc2)c1.O=C(O)C(F)(F)F` [TCMDC-132948], for which the “% Inhibition” value is 73.37%.

For the molecule `N#Cc1cccc(C(=O)Nc2cccc(-c3ccc(CN4CCCC4)cc3)c2)c1` [TCMDC-132650], the “% Inhibition” value is listed as 24.3%.

Consider `CCN(CC)CCNc1ccnc2ccc3ccccc3c12` [TCMDC-131800], for which the “% Inhibition” value was 5.083%.

Consider `CCOc1cc(CC)ccc1C1CCN(CCN2CCC(NC(=O)c3ccc(-c4ccc(C(C)=O)cc4)cc3)CC2)CC1` [TCMDC-138882], for which the “% Inhibition” value stood at -11.21%.

Consider `Cc1cc(N2CCCC2)nc(Nc2ccc(NC(=O)C(C)(C)C)cc2)n1` [TCMDC-124716], for which the “% Inhibition” value is on record as 77.07%.

Consider `CC(=O)c1cccc(Nc2nc3c(C#N)c(OCc4cc(Cl)cc(Cl)c4)ccc3[nH]2)c1` [TCMDC-133766], for which the “% Inhibition” value was -0.7844%.

For the molecule `CN(c1ccc(NC(=O)c2ccc(F)cc2)cc1)C1CCN(Cc2cccc(F)c2)C1` (stereo not drawn) [TCMDC-135003], the “% Inhibition” value was -17.16%.

With `CCCN(CCCCCCNCCc1ccc(Cl)cc1)CCc1ccc(O)c(O)c1` [TCMDC-131274], the “% Inhibition” value came out at 104.4%.

Turning to `COc1cc(NC2=C(c3ccccc3)C(=O)c3ccccc32)ccn1` [TCMDC-135283], the “% Inhibition” value is 73.83%.

With `CC(C)C[C@H](NC(=O)OC(C)(C)C)C(=O)Nc1ccc(Cc2ccc(NC(=O)[C@H](CC(C)C)NC(=O)OC(C)(C)C)cc2)cc1` [TCMDC-131866], the “% Inhibition” value amounted to -6.979%.

As to `COc1ccc(CN2CCC(CN3CC4(OC3=O)c3ccccc3-c3ccccc34)C2)c(O)c1` (stereo not drawn) [TCMDC-136069], the “% Inhibition” value turned out to be 30.12%.

The term % Inhibition denotes the drop in the measured response relative to a control, in per cent.
